In PubChem BioAssay:

Molecular target: NADPH oxidase 5 (Homo sapiens) (UniProt Q96PH1)
Test: NOX5-dependent H2O2 signal modulators, primary screen, NOX inhibitor project, cell-based, HEK293-NOX5, Amplex Red fluorescence (AID 1161)
Details: HEK293-NOX5, ionomycin, 45 min, higher = more signal

Chain of NADPH oxidase 5 (Homo sapiens) (Q96PH1 whole entry, looked up): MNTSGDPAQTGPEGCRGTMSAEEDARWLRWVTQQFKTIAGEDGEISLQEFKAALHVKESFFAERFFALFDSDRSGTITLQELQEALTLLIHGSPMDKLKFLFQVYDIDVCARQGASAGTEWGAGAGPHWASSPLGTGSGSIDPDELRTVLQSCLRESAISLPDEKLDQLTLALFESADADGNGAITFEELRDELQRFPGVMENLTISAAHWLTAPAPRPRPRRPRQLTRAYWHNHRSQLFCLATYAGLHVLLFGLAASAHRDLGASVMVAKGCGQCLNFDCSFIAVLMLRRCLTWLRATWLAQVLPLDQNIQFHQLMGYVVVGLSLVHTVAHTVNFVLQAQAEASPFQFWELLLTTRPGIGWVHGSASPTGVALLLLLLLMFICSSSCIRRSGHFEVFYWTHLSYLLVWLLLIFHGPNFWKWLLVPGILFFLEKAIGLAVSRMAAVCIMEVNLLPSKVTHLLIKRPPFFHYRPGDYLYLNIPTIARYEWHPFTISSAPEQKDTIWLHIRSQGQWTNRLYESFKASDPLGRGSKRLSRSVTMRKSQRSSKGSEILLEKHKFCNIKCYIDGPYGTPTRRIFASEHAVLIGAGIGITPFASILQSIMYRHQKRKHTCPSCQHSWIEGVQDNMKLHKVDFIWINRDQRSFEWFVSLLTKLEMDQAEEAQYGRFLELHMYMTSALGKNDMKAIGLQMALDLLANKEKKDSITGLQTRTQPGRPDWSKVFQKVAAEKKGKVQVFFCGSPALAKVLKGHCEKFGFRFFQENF

Structure (SMILES)	z-score
CN1C(=O)[C@]2(CCC(=O)OC(C)(C)C)N=C(c3ccc(OCCCO)cc3)O[C@@H]2c2ccccc21	-1.44
CC(c1ccccc1)C(O)C1C=CC2C(=O)N(c3ccccc3)C(=O)C2N1Nc1ccc(C#N)cc1 (stereo unspecified)	-2.65
COCCOC(=O)N1C(=O)[C@@]2(c3cc(C#CCCO)ccc31)[C@H](C(=O)N1CCN(c3ncccn3)CC1)[C@H]1C(=O)O[C@H](c3ccccc3)[C@H](c3ccccc3)N1[C@@H]2c1ccc(O)cc1	1.29
C#CCN(C/C=C/c1ccccc1)[C@H](CO[Si](C)(C)C(C)(C)C)c1ccccc1	-0.419
NCCCC[C@@H]1NC(=O)[C@H]2C[C@@H](C(=O)O)[C@@H](c3cccc(OCCO)c3)N2C1=O	0.415
[N-]=[N+]=NCc1ccccc1C[C@]1(C(=O)N2CCCCC2)N=C(c2ccc(OCCCO)cc2)O[C@H]1c1ccccc1	-0.924
CCCCC(=C=CC[C@H](O)c1ccc(OCCO)cc1)C[C@H](O)c1ccccn1	-1.34
CN(C)C(=O)[C@@]1(CCS(=O)(=O)c2ccccc2)N=C(c2ccc(OCCCO)cc2)O[C@H]1c1ccccc1N=[N+]=[N-]	-0.984
[N-]=[N+]=NCc1ccccc1[C@@H]1OC(c2ccc(OCCCO)cc2)=N[C@]1(Cc1ccccc1)C(=O)NCc1ccccc1	0.85
O=C(NCCO)C1=C[C@H](Oc2ccccc2I)[C@@H](O)[C@H](NCc2ccc(F)cc2)C1	-3.29
COc1ccc([Si](C)(C)[C@@H]2[C@@H](CC(=O)N(CCO)Cc3ccccc3)O[C@]3(C(=O)N(Cc4ccc(N5CCC5=O)cc4)c4ccccc43)[C@H]2C)cc1	3.52
O=C1NC(=O)C2C1C=CC(C(O)c1cccc(O)c1)N2Nc1ccc(Cl)cc1Cl (stereo unspecified)	-3.11
CC(C)C[C@@H]1NC(=O)C([C@@H](C)OCc2ccccc2)NC(=O)[C@@]23C(=O)N[C@@H](Cc4ccccc4)C2[C@H](C)[C@@]2(C)O[C@H]2C3/C=C/CC/C=C/CNC1=O (stereo partly specified)	-0.24
COc1ccc([Si](C)(C)[C@H]2[C@H](CCO)O[C@@]3(C(=O)N(Cc4ccc(N5CCOC5=O)cc4)c4ccccc43)[C@@H]2C)cc1	0.908
COc1ccc(CCNC(=O)[C@@]2(Sc3ccc(C)cc3)CC(=O)N(Cc3cc(C(F)(F)F)cc(C(F)(F)F)c3)[C@@H]2c2ccc(CO)cc2)cc1	1.02
CCCCC(O)C1C=CC2C(=O)NC(=O)C2N1Nc1ccc(Cl)cc1Cl (stereo unspecified)	-3.41
CO[C@H]1O[C@H](CO)[C@@H](OC(=O)Nc2ccc3c(c2)OCO3)[C@@H]2OC(=O)[C@@H](Cc3ccccc3)C/C=C/C[C@H](Cc3ccccc3)C(=O)O[C@@H]12	-1.47
CN(C)C(=O)[C@]1(Cc2ccccc2CN=[N+]=[N-])N=C(c2ccc(OCCCO)cc2)O[C@@H]1c1ccccc1N=[N+]=[N-]	-0.474

Structure (SMILES)	z-score
O=C1OCCC=C[C@H]2OC34C=CCN(CCN5CCOCC5)C(=O)[C@H]3N(CCCO)C(=O)[C@@H]4C12 (stereo partly specified)	-0.183
C=CCNC(=O)[C@@H]1[C@H]2C(=O)O[C@H](c3ccccc3)[C@H](c3ccccc3)N2[C@H](c2ccccc2OCCO)[C@@]12C(=O)N(C(=O)OCCOC)c1ccc(C#CCCO)cc12	0.165
C=CCC(OC(C)=O)[C@@H]1[C@@H](N(Cc2cccc3ccccc23)C(=O)c2cccc3ccccc23)c2cc(OCCCO)ccc2N1C(=O)Cc1ccc2ccccc2c1 (stereo partly specified)	-2.79
C=C(COC)/C(=C/C[C@@H](OC(C)=O)c1ccccc1OCCO)c1cc(C(=O)OC)ccc1OC	-1.46
COCC(=C=CC[C@@H](O)c1cccc(OCCO)c1)C[C@@H](O)COCc1ccccc1	-1.62
CCCCC=C[C@@H](NC(=O)c1ccc(C(F)(F)F)cc1)c1ccccc1	1.1
COC(=O)[C@]1(CO)N=C(c2ccc(OCCCO)cc2)O[C@@H]1c1ccccc1CN=[N+]=[N-]	0.234
COC(=O)[C@@]1(Cc2ccc(OC)cc2)[C@H]2c3cc(C(=O)N4CCCC4)n(CCc4ccc(OC)c(Br)c4)c3C[C@H]2CN1C(=O)c1ccccc1	-0.759
COCCOC(=O)N1C(=O)[C@@]2(c3cc(C#CCC(C(=O)OC)C(=O)OC)ccc31)[C@H](C(=O)N1CCc3cc(OC)c(OC)cc3C1)[C@H]1C(=O)O[C@H](c3ccccc3)[C@H](c3ccccc3)N1[C@@H]2c1ccc(O)cc1	0.912
CCC(CC)C(O)C1C=CC2C(=O)N(C)C(=O)C2N1N1CCCCC1 (stereo unspecified)	-1.35
COc1cc2c(cc1O)C(c1ccc(CN3CCCC3)cc1)N(Cc1ccc([N+](=O)[O-])o1)CC2 (stereo unspecified)	-3.64
COc1cc(OC)c(C(O)C2C=CC3C(=O)N(c4ccccc4)C(=O)C3N2Nc2ccccc2F)cc1Br (stereo unspecified)	-2.21
NC(=O)N1C(=O)C2C(C1=O)C1C=C(CCCO)C2C(c2ccc(CN3CCCC3)cc2)N1Cc1cccc(OC(F)(F)F)c1 (stereo unspecified)	-1.04
CC(C)C[C@H]1NC(=O)[C@@]23C(=O)N[C@@H](Cc4ccccc4)C2[C@H](C)[C@@]2(C)O[C@H]2C3/C=C/C/C=C\CNC(=O)[C@@H]2CCCN2C1=O (stereo partly specified)	0.968
COC(=O)[C@@]1(Cc2ccc(F)cc2)[C@H]2c3cc(C(=O)N(C)C)n(CCn4cc([N+](=O)[O-])nc4C)c3C[C@H]2CN1C(=O)c1ccccc1	-0.683
C=CC[C@]1(C(=O)NCCCOC)N=C(c2ccc(OCCCO)cc2)O[C@H]1c1ccccc1	-0.87
COCCOC(=O)N1C(=O)[C@@]2(c3cc(C#CC4=CCCCC4)ccc31)[C@H](c1ccccc1OCCO)N1[C@H](c3ccccc3)[C@H](c3ccccc3)OC(=O)[C@H]1[C@@H]2C(N)=O	-0.172
CC(C)C[C@@H]1NC(=O)[C@@]23C(=O)N[C@@H](Cc4ccccc4)C2[C@H](C)[C@@]2(C)O[C@H]2C3/C=C/C/C=C\CNC(=O)[C@@H](CC(C)C)NC1=O (stereo partly specified)	-3.22
